Where “and” joins values, the source holds several entries; their conditions need not be identical. Equal values may be shown once. Out of some 5,500 compounds screened, about 2,000 (36%) were called active. About 18% were inconclusive and are not listed. Cut-off read from the data, not from the text of the source: active = normalized growth mostly below about 0.91 (no sharp cut-off); inconclusive = no clear call, values can overlap the other calls; inactive = mostly above about 0.92. This is one part of the list.
Experiment: chemical genetic growth profiling, strain panel (AID 1159580);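 note: tested at 20 µM; growth read once vehicle control cultures reached saturation at 30 °C; 1 = growth at the plate median or of vehicle wells; lower values mean less growth of the strain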
Conditions: S. cerevisiae deletion strains, growth OD

Measured: normalized growth

CCOC([O-])=Nc1c[n+](N2CCOCC2)no1
inactive: locus YAL013W, strain DEP1, active compounds read low 1.01 | locus YAL021C, strain ccr4, active compounds read low 0.994 | locus YAL026C, strain drs2, active compounds read low 0.999 | locus YAL030W, strain snc1, active compounds read low 0.991 | locus YBL061C, strain skt5, active compounds read low 0.997 | locus YBR009C, strain hhf1, active compounds read low 0.997 | locus YBR021W, strain FUR4, active compounds read low 1.03 | locus YBR023C, strain chs3, active compounds read low 0.986 | locus YBR171W, strain sec66, active compounds read low 1 | locus YBR229C, strain ROT2, active compounds read low 1.01 | locus YBR231C, strain swc5, active compounds read low 0.997 | locus YBR279W, strain paf1, active compounds read low 1.01 | locus YCL011C, strain gbp2, active compounds read low 0.996 | locus YCL016C, strain dcc1, active compounds read low 0.978 | locus YCL029C, strain bik1, active compounds read low 0.991 | locus YCL061C, strain MRC1, active compounds read low 0.998 | locus YCL069W, strain vba3, active compounds read low 0.996 | locus YCR088W, strain abp1, active compounds read low 0.999 | locus YDL005C, strain med2, active compounds read low 0.993 | locus YDL035C, strain GPR1, active compounds read low 1.03 | locus YDL040C, strain nat1, active compounds read low 1 | locus YDL074C, strain BRE1, active compounds read low 1.04 | locus YDL101C, strain DUN1, active compounds read low 1.02 | locus YDL134C, strain PPH21, active compounds read low 1.01 | locus YDL185W, strain tfp1, active compounds read low 0.984 | locus YDL192W, strain arf1, active compounds read low 0.998 | locus YDR001C, strain nth1, active compounds read low 0.993 | locus YDR069C, strain doa4, active compounds read low 1 | locus YDR101C, strain arx1, active compounds read low 0.972 | locus YDR137W, strain rgp1, active compounds read low 1.01 | locus YDR150W, strain NUM1, active compounds read low 1.02 | locus YDR159W, strain sac3, active compounds read low 0.993 | locus YDR162C, strain NBP2, active compounds read low 1.01 | locus YDR195W, strain ref2 1 | locus YDR297W, strain sur2, active compounds read low 1 | locus YDR318W, strain mcm21, active compounds read low 0.99 | locus YDR334W, strain swr1, active compounds read low 0.984 | locus YDR335W, strain msn5, active compounds read low 0.991 | locus YDR388W, active compounds read low 0.997 | locus YDR392W, strain spt3, active compounds read low 0.927 | locus YDR502C, strain sam2, active compounds read low 0.988 | locus YEL003W, strain gim4, active compounds read low 1 | locus YEL037C, strain rad23, active compounds read low 0.993 | locus YEL061C, strain CIN8 (second series), active compounds read low 1 | locus YEL061C, strain CIN8, active compounds read low 1.01 | locus YER015W, strain faa2, active compounds read low 0.979 | locus YER016W, strain bim1, active compounds read low 1.01 | locus YER110C, active compounds read low 0.984 | locus YER111C, strain swi4, active compounds read low 0.979 | locus YER155C, strain BEM2 (second series), active compounds read low 0.984 | locus YER155C, strain BEM2, active compounds read low 1 | locus YER167W, strain BCK2, active compounds read low 1.01 | locus YFR010W, strain ubp6, active compounds read low 0.986 | locus YGL078C, strain dbp3, active compounds read low 0.987 | locus YGL086W, strain mad1, active compounds read low 1 | locus YGL167C, strain pmr1, active compounds read low 1 | locus YGL173C, strain kem1, active compounds read low 0.994 | locus YGL227W, strain vid30, active compounds read low 0.993 | locus YGL240W, strain doc1, active compounds read low 1.01 | locus YGL248W, strain PDE1, active compounds read low 1.01 | locus YGL253W, strain hxk2, active compounds read low 0.993 | locus YGR078C, strain PAC10, active compounds read low 1 | locus YGR135W, strain pre9, active compounds read low 0.986 | locus YGR229C, strain SMI1, active compounds read low 1.02 | locus YGR252W, strain gcn5, active compounds read low 1.01 | locus YHR013C, strain ard1, active compounds read low 0.985 | locus YHR027C, strain rpn1, active compounds read low 0.987 | locus YHR030C, strain SLT2, active compounds read low 1.01 and 1.02 | locus YHR079C, strain IRE1 (second series), active compounds read low 1 | locus YHR079C, strain IRE1, active compounds read low 1.03 | locus YHR094C, strain hxt1, active compounds read low 0.998 | locus YHR129C, strain ARP1, active compounds read low 1.01 | locus YHR142W, strain chs7, active compounds read low 0.992 | locus YHR200W, strain rpn10, active compounds read low 0.995 | locus YIL066C, strain RNR3, active compounds read low 1.01 | locus YIL073C, strain SPO22, active compounds read low 0.973 | locus YIL125W, strain kgd1, active compounds read low 1 | locus YIR030C, strain dcg1, active compounds read low 0.992 | locus YJL092W, strain hpr5, active compounds read low 0.992 | locus YJL095W, strain BCK1 (second series), active compounds read low 0.994 | locus YJL095W, strain BCK1, active compounds read low 1 and 1.03 | locus YJL115W, strain asf1, active compounds read low 0.982 | locus YJL129C, strain trk1, active compounds read low 0.997 | locus YJL134W, strain LCB3, active compounds read low 1.01 | locus YJL154C, strain vps35, active compounds read low 0.99 | locus YJL164C, strain tpk1, active compounds read low 0.989 | locus YJL166W, strain qcr8, active compounds read low 0.991 | locus YJL168C, strain set2, active compounds read low 1 | locus YJL187C, strain SWE1 (second series), active compounds read low 1.01 | locus YJL187C, strain SWE1, active compounds read low 1.01 | locus YJR043C, strain POL32, active compounds read low 0.989 | locus YJR066W, strain TOR1, active compounds read low 0.997

Source: PubChem BioAssay AID1159580 (chemical genetic matrix, 2015)
